Measured values as given in PubChem BioAssay (Tox21).
Where “and” joins values, the source holds several entries; their conditions need not be identical. Equal values may be shown once. Results filed as inconclusive are left out. Where a structure was tested more than once in an assay, its records may differ in their call. Calls of active or inactive are those of the source. Unless noted, calls follow the shape of the dose curve; as a rule, active = well fitted curve in the direction sought with a large enough effect in the repeat runs; inconclusive = weak or mixed curves; inactive = no such curve, though single readings can be large; an effect the other way counts as inactive or inconclusive.

How the values were obtained:
[1] = qHTS assay to identify small molecule antagonists of the estrogen receptor alpha (ER-alpha) signaling pathway using the BG1 cell line in the presence of 0.1 nM 17-beta-estradiol - cell viability counter screen (AID 1259241); also: nearly all actives have a fitted effect of over 40% in size
In short: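 Following 5 days in phenol red-free medium with charcoal-stripped serum, VM7Luc4E2 cells received test compounds alongside 0.1 nM 17beta-estradiol (final) at 37C for 22 hr. Live cells were then quantified via protease-substrate fluorescence.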

[2] = qHTS assay to identify small molecule antagonists of the androgen receptor (AR) signaling pathway using the MDA cell line in the presence of 0.5 nM R1881 - cell viability counter screen (AID 1259242); also: nearly all actives have a fitted effect of over 45% in size
In short: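 Human breast carcinoma MDA-kb2 cells, cultured without CO2, receive compounds alongside 0.5 nM (final) R1881 agonist. After 16 hr at 37C, viability is taken as live-cell protease signal.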

[3] = target: Androgen receptor (Homo sapiens) (UniProt P10275); test: qHTS assay to identify small molecule antagonists of the androgen receptor (AR) signaling pathway using the MDA cell line in the presence of 0.5 nM R1881 (AID 1259243); also: nearly all actives have a fitted effect of over 50% in size; also: potency is read from the fitted curve at half-maximal effect
In short: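 Cells: MDA-kb2 (MMTV-luc). Stimulus: 0.5 nM R1881. Time: 16 hr, 37C, no CO2. Detection: ONE-Glo luminescence after 30 min at RT.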

[4] = qHTS assay to identify small molecule phospholipidosis (PLD) inducers (AID 1259344; active = well fitted curve in the direction sought with a large enough effect; an effect the other way counts as inactive or inconclusive)
In short: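 Cells (HepG2, 900 per well) attach for 4 h, receive LipidTOX Red and compound together, incubate 24 h at 37 C, are fixed 30 min with paraformaldehyde/Hoechst, then imaged at one site per well.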

[5] = qHTS assay to identify small molecule HDAC inhibitors (AID 1259364);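 also: wild-type HCT-116 cells with endogenous class I/II HDAC activity; top concentration of the series differs between compounds; nearly all actives have a fitted effect of over 45% in size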
In short: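 After a 2 hr compound incubation (37C, 5% CO2), HCT-116 cells seeded at 1,500/well the day before received HDAC-Glo reagent; signal read as luminescence after 30 min at room temperature.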

[6] = qHTS assay to identify small molecule HDAC inhibitors - cell viability counter screen (AID 1259365); also: series mostly up to about 92 µM; nearly all actives have a fitted effect of over 50% in size
In short: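 HCT-116 wild-type, overnight attachment; 2hr drug exposure, 37C; CellTiter-Glo luminescent ATP readout after 30min RT.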

[7] = qHTS assay to identify small molecule agonists of the sonic hedgehog signaling (Shh) pathway - cell viability counter screen (AID 1259366); also: nearly all actives have a fitted effect of over 50% in size; also: potency is read from the fitted curve at half-maximal effect
In short: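 Compounds in DMSO were pin-transferred onto 3T3 Gli1-Luc cells that had settled 4hr; plates then stood 24hr at 37C and 5% CO2. One hour before the end, CellTiter-Fluor was added and fluorescence recorded.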

[8] = qHTS assay to identify small molecule antagonists of the sonic hedgehog signaling (Shh) pathway - cell viability counter screen (AID 1259367); also: nearly all actives have a fitted effect of over 55% in size
In short: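 Cytotoxicity was assessed in parallel with Shh reporter activity by measuring live-cell protease fluorescence (CellTiter-Fluor) in NIH/3T3 cells stably carrying Gli1-Luc, treated with compound under conditioned medium stimulation for 23 hr plus 1 hr reagent incubation.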

[9] = qHTS assay to identify small molecule agonists of the sonic hedgehog signaling (Shh) pathway (AID 1259368; calls by dose curve;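 also: NIH/3T3-derived 3T3Gli1-Luc cells carrying a stable Gli1-driven firefly luciferase reporter; series mostly up to about 92 µM; nearly all actives have a fitted effect of over 15% in size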)
In short: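 Stable NIH/3T3 Gli1-Luc reporter clone; 24 hr cpd exposure after a 4 hr settling period; luminescence endpoint.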

[10] = qHTS assay to identify small molecule antagonists of the sonic hedgehog signaling (Shh) pathway (AID 1259369; calls by dose curve; also: nearly all actives have a fitted effect of over 45% in size; also: potency is read from the fitted curve at half-maximal effect)
In short: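 Gli1 transcriptional reporter (firefly Luc) in NIH/3T3 background, conditioned-medium activated. 24hr exposure, luminescence endpoint.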

[11] = target: Estrogen receptor beta (Homo sapiens) (UniProt Q92731); test: qHTS assay to identify small molecule antagonists of the estrogen receptor beta (ER-beta) signaling pathway (AID 1259378; active = well fitted inhibition curve with a large enough effect in the signal ratio in the repeat runs, not every such curve was filed as active; the % refers to the signal ratio)
In short: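 ER-beta-UAS-bla HEK293T (GripTite) cells in 2% charcoal-stripped FBS medium were preincubated 6 hr at 37C, dosed with compound, then stimulated with 1 nM E2 (final) for 16 hr; beta-lactamase reporter read by B/G FRET fluorescence after 2 hr substrate loading.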

[12] = qHTS assay to identify small molecule agonists of the androgen receptor (AR) signaling pathway in the presence of an antagonist - cell viability counter screen (AID 1259379);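 also: MDA-kb2 human breast cancer cells carrying an MMTV luciferase reporter; series mostly up to about 92 µM; nearly all actives have a fitted effect of over 25% in size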
In short: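 Counter screen for cell viability run in parallel with the AR agonist-mode luciferase assay. MDA-kb2 cells were co-treated with nilutamide (3.0uM final) and compounds, then incubated 16 hr at 37C, and CellTiter-Fluor fluorescence was measured.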

[13] = qHTS assay to identify small molecule agonists of the estrogen receptor beta (ER-beta) signaling pathway - cell viability counter screen (AID 1259380); also: nearly all actives have a fitted effect of over 30% in size; also: potency is read from the fitted curve at half-maximal effect
In short: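 In this qHTS counter screen, HEK293T cells carrying an ER-beta/UAS beta-lactamase reporter, grown in 2% charcoal-stripped FBS, received compound for 16 hr; ATP-based CellTiter-Glo luminescence was then read after 30 min at room temperature.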

[14] = target: Androgen receptor (Homo sapiens) (UniProt P10275); test: qHTS assay to identify small molecule agonists of the androgen receptor (AR) signaling pathway in the presence of an antagonist (AID 1259381; calls by dose curve; also: nearly all actives have a fitted effect of over 15% in size)
In short: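 AR antagonist background: nilutamide 3.0uM final. Cell line: MDA-kb2, MMTV-driven luciferase, responsive to both AR and GR. Exposure 16hr, 37C, no CO2; ONE-Glo luminescence.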

[15] = qHTS assay to identify small molecule antagonists of the estrogen receptor beta (ER-beta) signaling pathway - cell viability counter screen (AID 1259382); also: nearly all actives have a fitted effect of over 55% in size; also: potency is read from the fitted curve at half-maximal effect
In short: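 HEK293T ER-beta-UAS-bla, 2% charcoal-stripped FBS; compounds + 1nM E2 16 hr 37C; CellTiter-Glo luminescence, 30 min RT.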

[16] = target: Thyrotropin receptor (Homo sapiens) (UniProt P16473); test: qHTS assay to identify small molecule antagonists of the thyroid stimulating hormone receptor (TSHR) signaling pathway (AID 1259385; calls by dose curve; also: nearly all actives have a fitted effect of over 20% in size; also: potency is read from the fitted curve at half-maximal effect)
In short: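 TSHR-HEK293 cells were plated and held 18 h at 37C/5% CO2, then given compound plus Ro20-1724 and stimulated with TSH at 1.5 ng/mL final. After 30 min at room temperature, cAMP was detected with cAMP-d2/anti-cAMP-cryptate (1 h) by fluorescence.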

[17] = target: Estrogen receptor beta (Homo sapiens) (UniProt Q92731); test: qHTS assay to identify small molecule agonists of the estrogen receptor beta (ER-beta) signaling pathway (AID 1259377; active = well fitted activation curve with a large enough effect in the signal ratio in the repeat runs, not every such curve was filed as active; the % refers to the signal ratio)
In short: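 qHTS in ER-beta-UAS-bla HEK293T cells: 6 hr settling, then 16 hr compound at 37C, then LiveBLAzer substrate 2 h at RT before fluorescence reading.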

[18] = qHTS assay to identify small molecule agonists or antagonists of the thyroid stimulating hormone receptor (TSHR) signaling pathway - wild type cell line counter screen (AID 1259384; calls by dose curve)
In short: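 Wild-type HEK293 cells were plated 18 h at 37 C/5% CO2, pin-dosed with compound plus Ro20-1724 medium, held 30 min at room temperature, then given cAMP-d2 and anti-cAMP-cryptate; fluorescence was read after 1 h. Fifteen concentrations, triplicate.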

[19] = target: Estrogen receptor (Homo sapiens) (UniProt P03372); test: qHTS assay to identify small molecule antagonists of the estrogen receptor alpha (ER-alpha) signaling pathway using the BG1 cell line in the presence of 0.1 nM 17-beta-estradiol (AID 1259244); also: nearly all actives have a fitted effect of over 50% in size; also: potency is read from the fitted curve at half-maximal effect
In short: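 Seeding of stripped-serum-adapted VM7Luc4E2 cells, 24 h attachment, compound transfer, then 0.1 nM final 17beta-estradiol; after 22 h incubation, ONE-Glo reagent and luminescence reading.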

[20] = target: Estrogen receptor (Homo sapiens) (UniProt P03372); test: qHTS assay to identify small molecule agonists of the estrogen receptor alpha (ER-alpha) signaling pathway in the presence of an antagonist (AID 1259383; calls by dose curve; also: top concentration of the series differs between compounds; nearly all actives have a fitted effect of over 15% in size)
In short: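 ER-alpha agonism measured under antagonist challenge: 10.0nM ICI-182,780 (final) plus compound, 15 concentrations, 22hr, VM7Luc4E2 ERE-luciferase cells. Read by luminescence.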

Measured: Potency

Sequence of Estrogen receptor beta (Homo sapiens) (Q92731 whole entry, looked up): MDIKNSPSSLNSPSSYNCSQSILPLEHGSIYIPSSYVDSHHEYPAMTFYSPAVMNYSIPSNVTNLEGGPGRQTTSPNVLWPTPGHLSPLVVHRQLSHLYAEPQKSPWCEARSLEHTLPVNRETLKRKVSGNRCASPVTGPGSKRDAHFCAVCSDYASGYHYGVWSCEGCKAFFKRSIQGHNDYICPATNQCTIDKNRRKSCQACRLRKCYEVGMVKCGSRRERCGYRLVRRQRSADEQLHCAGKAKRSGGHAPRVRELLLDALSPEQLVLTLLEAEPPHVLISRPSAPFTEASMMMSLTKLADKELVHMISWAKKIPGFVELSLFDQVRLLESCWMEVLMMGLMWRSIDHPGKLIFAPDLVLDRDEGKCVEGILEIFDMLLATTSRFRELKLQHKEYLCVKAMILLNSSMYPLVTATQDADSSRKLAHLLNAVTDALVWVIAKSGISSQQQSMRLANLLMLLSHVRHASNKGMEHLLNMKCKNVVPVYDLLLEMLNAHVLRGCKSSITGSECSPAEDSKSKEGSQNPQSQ
Sequence of Androgen receptor (Homo sapiens) (P10275 whole entry, looked up): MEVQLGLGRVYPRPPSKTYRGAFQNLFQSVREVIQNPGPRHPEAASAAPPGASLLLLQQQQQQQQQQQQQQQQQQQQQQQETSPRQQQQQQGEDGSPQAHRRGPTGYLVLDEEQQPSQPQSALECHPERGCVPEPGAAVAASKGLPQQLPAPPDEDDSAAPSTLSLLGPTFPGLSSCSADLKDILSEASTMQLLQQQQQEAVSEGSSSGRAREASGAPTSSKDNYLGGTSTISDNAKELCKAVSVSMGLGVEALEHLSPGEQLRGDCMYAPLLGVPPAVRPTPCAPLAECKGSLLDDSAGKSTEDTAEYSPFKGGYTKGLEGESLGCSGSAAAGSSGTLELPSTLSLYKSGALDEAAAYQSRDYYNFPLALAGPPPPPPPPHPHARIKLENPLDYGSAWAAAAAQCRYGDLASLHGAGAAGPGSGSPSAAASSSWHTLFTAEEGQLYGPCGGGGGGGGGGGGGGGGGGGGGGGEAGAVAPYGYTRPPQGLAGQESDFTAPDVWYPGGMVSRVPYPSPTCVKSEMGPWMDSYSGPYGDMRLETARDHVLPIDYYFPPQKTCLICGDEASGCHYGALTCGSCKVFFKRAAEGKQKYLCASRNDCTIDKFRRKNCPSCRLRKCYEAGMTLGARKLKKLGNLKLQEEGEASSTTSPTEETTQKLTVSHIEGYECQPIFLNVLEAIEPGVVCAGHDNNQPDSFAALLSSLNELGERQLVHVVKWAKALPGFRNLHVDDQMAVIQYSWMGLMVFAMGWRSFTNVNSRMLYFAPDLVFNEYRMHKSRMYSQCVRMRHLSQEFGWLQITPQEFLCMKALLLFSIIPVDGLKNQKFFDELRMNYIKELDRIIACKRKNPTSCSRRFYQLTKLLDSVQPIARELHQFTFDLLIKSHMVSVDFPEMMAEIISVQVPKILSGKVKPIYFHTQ
Sequence of Estrogen receptor (Homo sapiens) (P03372 whole entry, looked up): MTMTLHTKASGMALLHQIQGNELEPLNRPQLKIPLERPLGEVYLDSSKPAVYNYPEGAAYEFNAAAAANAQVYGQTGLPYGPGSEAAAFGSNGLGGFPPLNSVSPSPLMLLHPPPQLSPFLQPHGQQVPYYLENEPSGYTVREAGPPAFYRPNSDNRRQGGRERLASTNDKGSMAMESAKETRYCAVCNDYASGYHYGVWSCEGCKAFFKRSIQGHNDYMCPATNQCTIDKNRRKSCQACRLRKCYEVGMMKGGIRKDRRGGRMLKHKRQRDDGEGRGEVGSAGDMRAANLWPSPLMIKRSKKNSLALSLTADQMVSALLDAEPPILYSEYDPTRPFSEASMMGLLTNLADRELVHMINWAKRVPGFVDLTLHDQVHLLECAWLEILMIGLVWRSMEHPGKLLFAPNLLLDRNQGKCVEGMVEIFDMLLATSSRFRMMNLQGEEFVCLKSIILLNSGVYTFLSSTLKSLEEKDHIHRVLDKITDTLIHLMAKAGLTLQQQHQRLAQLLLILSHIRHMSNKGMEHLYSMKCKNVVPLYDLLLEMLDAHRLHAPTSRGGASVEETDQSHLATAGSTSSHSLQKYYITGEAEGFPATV
Sequence of Thyrotropin receptor (Homo sapiens) (P16473 whole entry, looked up): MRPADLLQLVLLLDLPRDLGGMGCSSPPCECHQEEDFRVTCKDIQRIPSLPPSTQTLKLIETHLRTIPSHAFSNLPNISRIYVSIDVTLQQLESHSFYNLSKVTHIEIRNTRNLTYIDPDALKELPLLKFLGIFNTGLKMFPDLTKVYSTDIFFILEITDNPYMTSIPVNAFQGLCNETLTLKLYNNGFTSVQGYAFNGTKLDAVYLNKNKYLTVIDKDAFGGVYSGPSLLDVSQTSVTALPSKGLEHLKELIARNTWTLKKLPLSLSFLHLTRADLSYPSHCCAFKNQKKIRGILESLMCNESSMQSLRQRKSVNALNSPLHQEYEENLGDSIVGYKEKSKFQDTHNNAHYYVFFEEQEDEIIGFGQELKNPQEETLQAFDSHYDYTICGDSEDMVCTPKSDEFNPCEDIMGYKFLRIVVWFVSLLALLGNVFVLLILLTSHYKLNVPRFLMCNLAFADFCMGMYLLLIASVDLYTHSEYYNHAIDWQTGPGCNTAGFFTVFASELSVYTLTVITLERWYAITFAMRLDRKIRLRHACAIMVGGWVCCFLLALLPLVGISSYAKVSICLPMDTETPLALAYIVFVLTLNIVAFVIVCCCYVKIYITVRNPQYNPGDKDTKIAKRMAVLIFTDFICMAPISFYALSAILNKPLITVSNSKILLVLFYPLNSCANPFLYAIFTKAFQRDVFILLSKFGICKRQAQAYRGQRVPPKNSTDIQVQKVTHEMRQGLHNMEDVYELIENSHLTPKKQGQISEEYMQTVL

Oc1ccc(Cl)cc1Cc1ccccc1
active: [3] 12.2 µM and 4.38 µM | [10] 13.7 µM and 24.6 µM | [13] 54.5 µM and 27.6 µM | [15] 48.6 µM and 52.1 µM
inactive and 55.1 µM (active): [16]
55.1 µM (active) and inactive: [7]
inactive: [1] | [2] | [4] | [5] | [6] | [8] | [9] | [11] | [12] | [14]

CCOP(=S)(OCC)OP(=S)(OCC)OCC
inactive: [1] | [2] | [3] | [5] | [6] | [7] | [8] | [9] | [10] | [17] | [11] | [12] | [13] | [14] | [15] | [16]

CC(C)(c1ccc(OCC2CO2)cc1)c1ccc(OCC2CO2)cc1 (stereo unspecified)
43.8 µM (active) and inactive: [15]
inactive: [1] | [2] | [3] | [5] | [7] | [8] | [9] | [12] | [14] | [18] | [16]
active: [10] 15.6 µM | [13] 61.9 µM

CCCCOCC1CO1 (stereo unspecified)
inactive: [1] | [2] | [19] | [5] | [6] | [7] | [8] | [9] | [10] | [12] | [13] | [15] | [20] | [18] | [16]

c1ccc2c(c1)Nc1ccccc1S2
inactive: [1] | [2] | [19] | [4] | [5] | [7] | [8] | [9] | [10] | [17] | [11] | [12] | [13] | [15] | [20]

C=CC(Cl)CCl (stereo unspecified)
inactive: [1] | [2] | [3] | [5] | [6] | [7] | [8] | [9] | [10] | [17] | [11] | [12] | [13] | [14] | [15] | [16]

COP(=S)(OC)Oc1ccc(Sc2ccc(OP(=S)(OC)OC)cc2)cc1
61.1 µM (active) and inactive: [3] | [19]
inactive: [1] | [2] | [4] | [5] | [6] | [7] | [8] | [9] | [17] | [11] | [12] | [13] | [14] | [15] | [18] | [16]
68.6 µM (active) and inactive: [10]
